Assay outcomes (PubChem)
RMI FANCM FP – RMI-FANCM interaction inhibition; Fluorescence polarization, RMI core complex with F-MM2 peptide; hits give low values; FP signal (polarization) at 33 µM; hit rate 0.58% among 70,000; AID 1159607; in the data active = FP signal below about 40
Large screens that a line does not name were inactive; ! = not confirmed by another sample. The sample as a whole holds a higher share of hits than the screen did.

CCN1CCc2c(sc(NC(=O)CS(=O)(=O)c3ccc(F)cc3)c2C(N)=O)C1	RMI FANCM FP 13
N#CC(C#N)=C1CCC(=C(C#N)C#N)CC1	RMI FANCM FP 31
Cc1nc2ccccc2c(=O)n1-c1cccc(NS(=O)(=O)c2cccc([N+](=O)[O-])c2)c1	none
COc1cccc(NC(=S)NCCN(C)C)c1	none
COc1cc(OC)cc(C(=O)NCC(c2ccsc2)N2CCCC2)c1 (stereo not given)	RMI FANCM FP 9
COc1ccc(N=Nc2cc(C)c3cc(C(C)C)ccc(C)c2-3)cc1	RMI FANCM FP -11
CC(C)CCn1c(SCc2nc(-c3ccccc3)no2)nc2cc3c(cc2c1=O)OCO3	none
CN(C)c1ccc(/C=C/c2ccccc2)cc1	none
CCN1CCC[C@H]1CNC(=O)c1c(OC)ccc(I)c1O	none
CCOc1cc(C(=O)Nc2nc3ccc(C(=O)OC)cc3s2)cc(OCC)c1OCC	none
C=CCn1c(=NC(=O)c2ccc(S(=O)(=O)N3CCOCC3)cc2)sc2c3ccccc3ccc21	none
Cn1c(=O)c(C(=O)Nc2ccc([N+](=O)[O-])cc2)cc2cccnc21	none
O=C1c2ccccc2C(=O)c2c1ccc(O)c2O	none
FC(F)(F)c1cc(/C=C\c2noc(-c3cccc(CN4CCCC4)c3)n2)cc(C(F)(F)F)c1	none
COc1ccc(S(=O)(=O)c2c(C)cc(C)n(CC(=O)Nc3cc(OC)cc(OC)c3)c2=O)cc1	none
C[C@]12CC=CCC1CCC1C2CC[C@](C)(C(=O)O)C1/C=C1/Nc2ccccc2C1=O (stereo not given in full)	RMI FANCM FP 35!
CCOC(=O)c1cnc2cc(C(F)(F)F)ccc2c1Nc1ccc(S(=O)(=O)N(C)C)cc1	none
O=C(Nc1nc2c(s1)CCc1ccccc1-2)c1nc2ccccc2s1	none
CCc1ccc2ncc(C#N)c(N3CCc4ccccc4C3)c2c1	none
O=C(CSc1ccc(F)cc1)Nc1ccc([N+](=O)[O-])cc1	none
Nc1nc(CCC(=O)O)cs1	none
COc1ccc(S(=O)(=O)NCc2ccco2)c(C)c1C	none
Cc1cccc(NC(=S)NC(=O)COc2ccccc2)c1	none
Oc1c(Cl)cc(Cl)cc1C=Nc1ccc(N2CCOCC2)cc1	none
CC(C)(C)n1ncc2c(=O)n(CCC(=O)NCc3ccco3)cnc21	none
Cn1nc2c(c1NC(=O)COc1ccccc1)CCC2	none
CCN1CCc2c(sc(NC(=O)c3ccnn3C)c2C(N)=O)C1	none
O=C1c2ccc3ccccc3c2-c2cccc3cccc1c23	none
CCOC(=O)CCC(=O)O[C@H]1[C@H](O[C@@H]2[C@@H](C)[C@H](O[C@H]3C[C@@](C)(OC)[C@@H](O)[C@H](C)O3)[C@@H](C)C(=O)O[C@H](CC)[C@@](C)(O)[C@H](O)[C@@H](C)C(=O)[C@H](C)C[C@@]2(C)O)O[C@H](C)C[C@@H]1N(C)C	RMI FANCM FP -23
CC1CCc2c(sc3ncnc(Oc4ccc5ccccc5c4)c23)C1 (stereo not given)	none
CC(=O)N1CCc2c(sc(NC(=O)CSc3ccc(Cl)cc3)c2C(N)=O)C1	RMI FANCM FP -4
Cc1cc(C)cc(C(=O)Nc2cccc(N3CCCCC3=O)c2)c1	none
CCC(C)C(=O)OC1[C@@H]2CC3=C4CC(=O)O[C@@H](c5ccoc5)[C@]4(C)CCC3[C@@](C)(C2=O)[C@@H](CC(=O)OC)C1(C)C (stereo not given in full)	none
Cc1cc(C)nc(NC(=O)c2ccc(Cl)c(S(=O)(=O)N3CCOCC3)c2)n1	none
CCN1CCCc2cc(CCNC(=O)c3ccccc3C(F)(F)F)ccc21	RMI FANCM FP 0
CC1CCc2c(sc(NC(=O)CCS(=O)(=O)c3ccc(F)cc3)c2C(N)=O)C1 (stereo not given)	none
O=C(O)c1cc(Cl)ccn1	none
Cc1ccc(C(=O)N2CCN(c3nc4ccc(F)cc4s3)CC2)cc1	none
COc1ccc(-c2cc3c(SCc4cccc(F)c4)nccn3n2)cc1	none
CC(C)C(=O)NCCc1ccc2c(c1)CCCN2C	none
COc1ccc(Nc2nc(Nc3ccc4c(c3)OCO4)nc(N3CCOCC3)n2)cc1	none
CSc1ccc(Oc2ccc(N)cn2)cc1	none
O=C(CSc1nc2c(sc3ncccc32)c(=O)n1Cc1ccccc1)NC1CCCCC1	none
CC(CNC1CCCCC1)OC(=O)c1ccccc1 (stereo not given)	RMI FANCM FP 19
O=C(NCCS(=O)(=O)NC1CCCCC1)c1ccccc1	none
O=C1c2ccccc2C(=O)c2c(Sc3cccc4c3C(=O)c3ccccc3C4=O)cccc21	none
CCOC(=O)c1sc(NN=c2c(=O)c3ccccc3c2=O)c(C(=O)OCC)c1C	none
COc1ccc(SCCCC(=O)Nc2nnc(Cc3cccs3)o2)cc1	none
CSc1nc2ccc(NC(=O)c3ccccc3Br)cc2s1	none
COc1cc(C(=O)Nc2nnc(-c3ccc4c(c3)OCO4)o2)cc(OC)c1OC	RMI FANCM FP 33
C=CCn1c(SCC(=O)Nc2sc(C(=O)OC)c(C)c2C(=O)OCC)nc2sc3c(c2c1=O)CCC3	none
Cc1cc(=O)n2c(-c3cccc(NC(=O)c4sc(C)nc4C)c3)csc2n1	none
Cc1cccc2c1Oc1nc(-c3ccccc3)nc(SCC(=O)Nc3ccc4c(c3)OCCO4)c1C2	none
CN1CCCc2cc(CCNC(=O)c3ccccc3Cl)ccc21	none
CCOC(=O)CCC(=O)OC1C(OC2C(C)C(OC3CC(C)(OC)C(O)C(C)O3)C(C)C(=O)OC(CC)C(C)(O)C(O)C(C)C(=O)C(C)CC2(C)O)OC(C)CC1N(C)C (stereo not given)	none
CCOC(=O)C1=C(C)NC(=S)NC1c1cccc2ccccc12 (stereo not given)	none
Cc1ccc(C)c(S(=O)(=O)N2C(=S)NC(=O)C2Cc2ccccc2)c1 (stereo not given)	none
Cc1ccc2nc(-c3ccc(NS(=O)(=O)c4cn(C)c(=O)n(C)c4=O)cc3)sc2c1	none
O=C1Nc2ccccc2C1Cc1ccc(N=Cc2cc(Cl)cc(Cl)c2O)cc1 (stereo not given)	none
